The test system of assay [1] is Plasmodium falciparum Sir2 (PF13_0152, Sir2A). Description: Plasmodium falciparum Sir2A binding compounds – biochemical, small-molecule microarray, 635 nm fluorescence, primary screen (AID 1098).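 Note: score merges spot fluorescence intensity with its signal-to-noise ratio.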 The conditions noted are these: fluorescence 635 nm, higher = more signal.
Assay [2] in a line: probe aDKK1 binding to arrayed compounds – biochemical, biotinylated probe, 635/667 nm fluorescence, primary screen (AID 1099).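 Note: score merges 667nm spot fluorescence with signal to noise across triplicate slides.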 The conditions noted are these: small-molecule microarray, higher = more signal.
Assay [3] in a line: probe aCHRDL2 binding to arrayed compounds – biochemical, biotinylated probe, 635/667 nm fluorescence, primary screen (AID 1100). The conditions noted are these: small-molecule microarray, higher = more signal.
Assay [4] can be described thus: change in splice reporter luminescence, either direction, cell-based, HEK293, spliceosome inhibition project, primary screen (AID 1101).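 Note: HEK293 cells carrying a splicing-competent luciferase reporter gene; test concentration not given here.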 The conditions noted are these: HEK293 splicing luciferase reporter, 24 h, higher = more signal, called active from +8 up or from −8 down.
In assay [5] the target is Fibroblast growth factor 10 (Homo sapiens) (UniProt O15520). Description: compounds binding fibroblast growth factor 10 – biochemical, small-molecule microarray, 635 nm fluorescence, primary screen (AID 1102). The conditions noted are these: FGF10 binding, fluorescence 635 nm, higher = more signal.
Sequence of Fibroblast growth factor 10 (Homo sapiens) (O15520 whole entry, looked up): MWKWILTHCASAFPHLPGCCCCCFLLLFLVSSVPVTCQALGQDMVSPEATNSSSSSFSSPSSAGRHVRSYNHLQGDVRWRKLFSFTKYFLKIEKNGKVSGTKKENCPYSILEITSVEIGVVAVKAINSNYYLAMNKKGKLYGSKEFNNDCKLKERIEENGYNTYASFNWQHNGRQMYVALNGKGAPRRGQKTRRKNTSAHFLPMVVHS
The subject of assay [6] is glycogen synthase kinase-3 (GSK3A per assay name; protocol says GSK3B). In words: compounds binding glycogen synthase kinase-3 – biochemical, small-molecule microarray, 635 nm fluorescence, GSK3A, primary screen (AID 1103). Note: the record names both GSK3A and GSK3B. The conditions noted are these: fluorescence 635 nm, higher = more signal.
Assay [7] deals with Epidermal growth factor receptor (Homo sapiens) (UniProt P00533). Description: compounds binding epidermal growth factor receptor – biochemical, small-molecule microarray, 635 nm fluorescence, primary screen (AID 1104).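 Note: score merges 667 nm emission intensity with spot signal to noise over triplicate slides.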 The conditions noted are these: EGFR binding, higher = more signal.
Sequence of Epidermal growth factor receptor (Homo sapiens) (P00533 whole entry, looked up): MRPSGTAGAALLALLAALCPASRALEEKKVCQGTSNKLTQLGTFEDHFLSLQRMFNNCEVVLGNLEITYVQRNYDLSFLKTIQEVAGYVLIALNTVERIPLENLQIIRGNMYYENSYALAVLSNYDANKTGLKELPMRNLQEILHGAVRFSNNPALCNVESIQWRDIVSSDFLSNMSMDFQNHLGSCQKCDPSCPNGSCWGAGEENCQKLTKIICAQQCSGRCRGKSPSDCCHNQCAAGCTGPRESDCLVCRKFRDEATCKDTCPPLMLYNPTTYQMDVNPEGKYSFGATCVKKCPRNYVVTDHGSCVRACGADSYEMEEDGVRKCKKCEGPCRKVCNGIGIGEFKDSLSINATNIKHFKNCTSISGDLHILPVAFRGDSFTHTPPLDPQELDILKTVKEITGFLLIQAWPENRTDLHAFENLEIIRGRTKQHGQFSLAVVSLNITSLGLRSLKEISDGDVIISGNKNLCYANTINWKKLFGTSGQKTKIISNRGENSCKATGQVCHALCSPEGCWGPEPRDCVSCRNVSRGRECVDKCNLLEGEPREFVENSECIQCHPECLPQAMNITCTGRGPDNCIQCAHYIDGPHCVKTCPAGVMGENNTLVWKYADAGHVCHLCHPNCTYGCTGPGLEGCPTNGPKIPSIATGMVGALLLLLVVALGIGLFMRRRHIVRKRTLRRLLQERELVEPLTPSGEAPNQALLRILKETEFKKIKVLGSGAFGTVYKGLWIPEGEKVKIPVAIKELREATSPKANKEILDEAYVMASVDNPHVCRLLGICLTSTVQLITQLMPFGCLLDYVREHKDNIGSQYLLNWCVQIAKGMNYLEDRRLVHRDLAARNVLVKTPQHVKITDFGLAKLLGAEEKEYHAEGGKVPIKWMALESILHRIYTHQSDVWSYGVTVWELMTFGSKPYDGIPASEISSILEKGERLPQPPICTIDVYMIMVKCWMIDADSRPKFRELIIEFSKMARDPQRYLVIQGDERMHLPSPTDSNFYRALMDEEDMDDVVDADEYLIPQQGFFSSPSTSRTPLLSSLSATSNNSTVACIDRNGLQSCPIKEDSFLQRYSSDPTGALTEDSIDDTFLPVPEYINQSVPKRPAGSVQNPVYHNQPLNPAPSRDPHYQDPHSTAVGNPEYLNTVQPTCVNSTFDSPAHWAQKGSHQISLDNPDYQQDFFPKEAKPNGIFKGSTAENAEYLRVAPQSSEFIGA
Assay [8] deals with Follistatin-related protein 3 (Homo sapiens) (UniProt O95633). Description: compounds binding follistatin-related protein 3 – biochemical, small-molecule microarray, 635 nm fluorescence, primary screen (AID 1105).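 Note: score merges emission near 667 nm and signal to noise per printed spot across three slides.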 The conditions noted are these: FSTL3 binding, higher = more signal.
Sequence of Follistatin-related protein 3 (Homo sapiens) (O95633 whole entry, looked up): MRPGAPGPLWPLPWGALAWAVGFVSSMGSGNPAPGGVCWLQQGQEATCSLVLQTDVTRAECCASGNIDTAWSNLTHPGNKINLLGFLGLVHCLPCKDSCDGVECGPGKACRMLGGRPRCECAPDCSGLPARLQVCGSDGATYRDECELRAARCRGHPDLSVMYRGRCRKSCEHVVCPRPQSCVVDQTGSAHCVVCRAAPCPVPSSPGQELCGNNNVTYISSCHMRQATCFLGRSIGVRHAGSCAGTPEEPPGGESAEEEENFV
For assay [9], the target named is Dickkopf-related protein 1 (Homo sapiens) (UniProt O94907). Description: small molecules binding DKK1 protein – biochemical, small-molecule microarray, 635 nm fluorescence scan, primary screen (AID 1106).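 Note: score merges emission near 667 nm with signal to noise over three replicate slides.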 The conditions noted are these: higher = more signal.
Sequence of Dickkopf-related protein 1 (Homo sapiens) (O94907 whole entry, looked up): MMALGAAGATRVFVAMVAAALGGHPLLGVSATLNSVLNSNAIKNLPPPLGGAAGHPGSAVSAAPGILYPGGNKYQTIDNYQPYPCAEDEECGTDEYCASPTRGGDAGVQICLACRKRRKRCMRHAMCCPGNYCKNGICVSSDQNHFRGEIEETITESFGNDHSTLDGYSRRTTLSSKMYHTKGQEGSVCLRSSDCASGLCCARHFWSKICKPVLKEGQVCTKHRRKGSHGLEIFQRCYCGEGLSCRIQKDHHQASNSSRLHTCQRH
In assay [10] the test system is Inhibin beta A chain (activin A). In words: small molecules binding activin A – biochemical, small-molecule microarray, 635 nm fluorescence scan, primary screen (AID 1107).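 Note: mouse activin A protein probed at 4.33 µg/mL on printed slides; score merges bound-protein fluorescence near 667 nm with spot signal-to-noise.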 The conditions noted are these: INHBA, higher = more signal.
Assay [11] has as its system Human papillomavirus type 1a protein E7 (residues 44-93). In words: small molecules binding HPV E7 44-93 – biochemical, small-molecule microarray, residues 44-93, 635 nm fluorescence, primary screen (AID 1108).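 Note: E7 fragment applied at 1 µg/mL in TBST for 1 h at 4 C; score combines spot fluorescence with its signal to noise ratio.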 The conditions noted are these: fluorescence 635 nm, higher = more signal.
Assay [12] is described as follows: hepatitis C replication reporter changes, two-sided – Huh7 cells, luciferase reporter, HCV replication inhibitor project, primary screen (AID 1109).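 Note: huh7 hepatoma cells harbouring a luciferase neomycin HCV replicon reporter; luciferase luminescence as measure of HCV replicon replication; test concentration not given here.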 The conditions noted are these: Huh7 HCV replicon luciferase reporter, 48 h; higher = more signal.
Assay [13] has as its target Left-right determination factor 2 (Homo sapiens) (UniProt O00292). Description: small molecules binding LEFTY2 protein – biochemical, small-molecule microarray, 635 nm fluorescence scan, primary screen (AID 1110). The conditions noted are these: higher = more signal.
The target of assay [14] is Calmodulin-1 (Homo sapiens) (UniProt P0DP23). In words: small molecules binding calmodulin-1 with EGTA – biochemical, small-molecule microarray, Cy5-labelled CALM1, profiling panel (AID 1111).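 Note: labelled calmodulin applied in Tris saline Tween buffer holding calcium plus EGTA and DTT.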 The conditions noted are these: Cy5-CALM1 binding fluorescence, higher = more signal.
Assay [15] shares this target. Description: small molecules binding Ca-loaded calmodulin-1 – biochemical, small-molecule microarray, Cy5-labelled CALM1, plus calcium, artefact control for SMM control-protein annotation, profiling panel (AID 1112).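 Note: score merges spot fluorescence with signal to noise from triplicate slides.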 The conditions noted are these: Cy5-CALM1 binding fluorescence, higher = more signal.
A short description of assay [16]: probe aWnt5a binding to arrayed compounds – biochemical, biotinylated probe, 635/667 nm fluorescence, primary screen (AID 1113).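 Note: score merges 667 nm fluorescence intensity with signal-to-noise per printed feature.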 The conditions noted are these: small-molecule microarray, higher = more signal.
Assay [17] can be described thus: probe aShh binding to arrayed compounds – biochemical, biotinylated probe, 635/667 nm fluorescence, primary screen (AID 1114).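 Note: probe is biotin-labelled aShh protein from a stem cell growth factor screen; measures binding of labelled protein to compounds printed on the slide; score merges feature fluorescence at 667 nm with signal-to-noise.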 The conditions noted are these: small-molecule microarray, higher = more signal.
The nature of assay [18]: probe aNog binding to arrayed compounds – biochemical, biotinylated probe, 635/667 nm fluorescence, primary screen (AID 1115).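 Note: probe is biotinylated aNog protein used at 0.15 µg/mL for 1 h at 4 C; z-score combines 667 nm fluorescence of each spot with its signal to noise.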 The conditions noted are these: small-molecule microarray, higher = more signal.
Assay [19] deals with Torsin-1A-interacting protein 1 (Homo sapiens) (UniProt Q5JTV8). Description: compound microarray binding of lysate hLAP1 – cell lysate, small-molecule microarray, COS7 lysate, 635/667 nm fluorescence, primary screen (AID 1116). The conditions noted are these: 635 nm fluorescence, higher = more signal.
Sequence of Torsin-1A-interacting protein 1 (Homo sapiens) (Q5JTV8 whole entry, looked up): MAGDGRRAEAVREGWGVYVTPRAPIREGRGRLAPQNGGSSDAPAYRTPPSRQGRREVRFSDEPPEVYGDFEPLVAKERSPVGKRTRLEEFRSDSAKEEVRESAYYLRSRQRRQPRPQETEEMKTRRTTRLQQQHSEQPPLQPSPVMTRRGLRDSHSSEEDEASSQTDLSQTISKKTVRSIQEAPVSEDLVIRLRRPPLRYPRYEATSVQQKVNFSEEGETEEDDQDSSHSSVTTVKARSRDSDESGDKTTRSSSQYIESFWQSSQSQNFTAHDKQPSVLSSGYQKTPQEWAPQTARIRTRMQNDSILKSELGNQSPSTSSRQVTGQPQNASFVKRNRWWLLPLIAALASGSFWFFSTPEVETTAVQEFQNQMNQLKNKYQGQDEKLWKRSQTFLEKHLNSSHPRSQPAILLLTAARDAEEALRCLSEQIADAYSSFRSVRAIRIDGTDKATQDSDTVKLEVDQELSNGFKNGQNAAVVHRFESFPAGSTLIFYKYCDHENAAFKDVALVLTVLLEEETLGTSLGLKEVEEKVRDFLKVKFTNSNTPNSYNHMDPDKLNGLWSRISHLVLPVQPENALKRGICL
For assay [20], the target named is Alpha-bungarotoxin (Bungarus multicinctus) (UniProt P60615). Description: compounds binding labelled alpha-BTX control protein – biochemical, small-molecule microarray, Alexa647 label, 635/667 nm fluorescence, artefact control for SMM control protein annotation, profiling panel (AID 1117). The conditions noted are these: alpha-BTX-A647 binding fluorescence, higher = more signal.
Sequence of Alpha-bungarotoxin (Bungarus multicinctus) (P60615 whole entry, looked up): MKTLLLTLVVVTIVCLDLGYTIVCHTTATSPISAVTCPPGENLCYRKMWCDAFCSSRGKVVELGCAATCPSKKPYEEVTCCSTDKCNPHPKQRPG

Active and inactive are the calls of the source.

Data on five compounds can be found in PubChem BioAssay.

Sequence of Left-right determination factor 2 (Homo sapiens) (O00292 whole entry, looked up): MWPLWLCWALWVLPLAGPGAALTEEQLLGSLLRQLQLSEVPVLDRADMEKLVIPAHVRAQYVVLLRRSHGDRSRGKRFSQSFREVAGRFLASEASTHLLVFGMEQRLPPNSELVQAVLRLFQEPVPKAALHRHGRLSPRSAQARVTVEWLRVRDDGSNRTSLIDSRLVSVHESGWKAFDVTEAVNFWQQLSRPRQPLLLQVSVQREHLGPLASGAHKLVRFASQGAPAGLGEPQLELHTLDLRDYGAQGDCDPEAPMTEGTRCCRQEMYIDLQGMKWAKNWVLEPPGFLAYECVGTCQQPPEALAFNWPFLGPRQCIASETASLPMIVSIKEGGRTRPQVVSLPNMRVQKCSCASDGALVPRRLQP

On to `CCC(CC)C(O)C1C=CC2C(=O)N(C)C(=O)C2N1Nc1ccccc1` (stereo not given), for which the composite z-score stood at 0.695 in assay [1]; 0.332 in [2]; 0.9 in [3]; 0.603 in assay [5]; 0.499 in assay [6]; 0.0611 in assay [7]. Further, the composite z-score in assay [8] is 0.698; in [9] it was 0.371; in assay [10] it was 0.867; in [11], 0.948; in [13], -0.054; in [14], 1.44. The composite z-score in assay [15] is 0.463; in assay [16] it was -0.0863; in assay [17] it was 0.128; in assay [18], 1.09; in [19], 1.64; in assay [20], 1.04. Further, the z-score was 0.464 (inactive) in [4] and 0.347 in [12].

Turning to `O=C1c2ccccc2[C@](Cc2ccccc2I)(C(=O)NC2CC2)[C@H](c2ccc(CO)cc2)N1C1CCCCC1`, the composite z-score in assay [1] was 1.19; in [2] it was -0.809; in assay [3], -0.589; in assay [5], 0.724; in [6], 1.33; in [7] it was 0.543. The composite z-score amounted to 1.05 in assay [8]; 0.529 in assay [9]; 0.435 in [10]; 1.46 in assay [11]; 0.272 in assay [13]; 0.675 in assay [14]. Moreover, the composite z-score is 0.0028 in assay [15]; -0.176 in assay [16]; -0.421 in [17]; -0.0067 in assay [18]; 0.547 in [19]; 1.38 in assay [20]. In addition, the z-score in assay [4] was -0.578 (inactive); in assay [12], -1.62.

Turning to `C[N+](C)(C)CCCC[C@@H]1NC(=O)[C@@H]2C[C@H](C(=O)NCCCCCN)[C@H](c3cccc(OCCO)c3)N2C1=O`, the composite z-score in [1] is 1.07; in assay [2], 0.0277; in assay [3], 0.356; in [5], 1.12; in assay [6] it was 1.3; in assay [7], -0.167. In addition, the composite z-score is -0.144 in assay [8]; -0.17 in assay [9]; -0.68 in [10]; 1.32 in [11]; -0.202 in assay [13]; 1.7 in assay [14]. For the same compound, the composite z-score in assay [15] is 1.12; in assay [16] it was -0.289; in assay [17], -0.256; in assay [18], 0.422; in [19] it was 0.987; in assay [20], 0.932. Further, the z-score in assay [4] is -0.657 (inactive); in assay [12] it was -0.0028.

Regarding `C=CCNC(=O)[C@@H]1[C@H]2C(=O)O[C@H](c3ccccc3)[C@H](c3ccccc3)N2[C@H](c2ccc(OCCO)cc2)[C@@]12C(=O)Nc1ccc(C#CCCO)cc12`, the composite z-score was 1.7 in assay [1]; -0.0674 in [2]; 0.456 in assay [3]; 1.22 in [5]; 1.27 in [6]; 0.652 in [7]. Moreover, the composite z-score is 1.42 in assay [8]; 1.12 in [9]; 1.26 in [10]; 1.32 in assay [11]; 1.28 in assay [13]; 1.44 in [14]. Also, the composite z-score in [15] is -0.0758; in [16], 0.452; in [17], 2.63; in assay [18], 2.4; in assay [19], 2.12; in assay [20], 1.68. In addition, the z-score in assay [4] was -1.09 (inactive); in assay [12], -1.36.

`C=CCN1C(=O)[C@]2(O[C@H](CCO)[C@@H]([Si](C)(C)c3ccc(OC)cc3)[C@@H]2C)c2cc(N3C(=O)c4cccc5cccc3c45)ccc21`: the composite z-score in [1] is 1.18; in assay [2] it was 0.0458; in assay [3], 0.151; in assay [5], 0.446; in assay [6], 0.398; in assay [7], -0.0841. For the same compound, the composite z-score is 0.286 in assay [8]; -0.255 in [9]; 0.552 in [10]; 1.17 in [11]; 0.164 in assay [13]; 0.719 in [14]. For the same compound, the composite z-score is 0.124 in [15]; -0.159 in assay [16]; 0.0639 in assay [17]; -0.338 in assay [18]; 0.374 in assay [19]; 0.3 in assay [20]. The figures for the z-score in assay [4] and in assay [12] were -2.45 (inactive) and -5.11, respectively.
